# Only a selection was taken, and the strongest signals are over-represented in it overall.
# Tests used:
# Test in all cases: glycan array binding signal (z-score within array); higher = stronger binding
# Conditions in all cases: glycan notation: IUPAC condensed, linker removed
# [1] = biological target: GalNAc(b1-4)GlcNAc(b1-2)Man(a1-3)[GalNAc(b1-4)GlcNAc(b1-2)Man(a1-6)]Man(b1-4)GlcNAc(b1-4)GlcNAc
# Procedure, shortened: (§1)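 Columns mapping to the same glycan were averaged after glycan names were converted to IUPAC-condensed notation. The data come from 3228 arrays in the Consortium for Functional Glycomics database, limited to those with an available protein sequence. Binding is reported as a within-array Z-score averaged across arrays of one protein sequence and across linkers.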
# [2] = biological target: GlcNAc(b1-2)[GlcNAc(b1-4)]Man(a1-3)[GlcNAc(b1-2)Man(a1-6)]Man(b1-4)GlcNAc(b1-4)GlcNAc
# Procedure, shortened: as §1
# [3] = biological target: GlcNAc(b1-3)Gal(b1-4)Glc
# Procedure, shortened: as §1
# [4] = biological target: GlcNAc(b1-3)Gal(b1-4)GlcNAc(b1-3)Gal(b1-4)GlcNAc(b1-2)[GlcNAc(b1-3)Gal(b1-4)GlcNAc(b1-3)Gal(b1-4)GlcNAc(b1-6)]Man(a1-6)[GlcNAc(b1-3)Gal(b1-4)GlcNAc(b1-3)Gal(b1-4)GlcNAc(b1-2)Man(a1-3)]Man(b1-4)GlcNAc(b1-4)[Fuc(a1-6)]GlcNAc
# Procedure, shortened: as §1
# [5] = biological target: GlcNAc(b1-3)Gal(b1-4)GlcNAc(b1-3)Gal(b1-4)GlcNAc(b1-3)Gal(b1-4)GlcNAc(b1-2)[GlcNAc(b1-3)Gal(b1-4)GlcNAc(b1-3)Gal(b1-4)GlcNAc(b1-3)Gal(b1-4)GlcNAc(b1-6)]Man(a1-6)[GlcNAc(b1-3)Gal(b1-4)GlcNAc(b1-3)Gal(b1-4)GlcNAc(b1-3)Gal(b1-4)GlcNAc(b1-2)Man(a1-3)]Man(b1-4)GlcNAc(b1-4)[Fuc(a1-6)]GlcNAc
# Procedure, shortened: as §1
# [6] = biological target: GlcNAc(b1-3)Gal(b1-4)GlcNAc(b1-3)Gal(b1-4)GlcNAc(b1-3)Gal(b1-4)GlcNAc(b1-3)Gal(b1-4)GlcNAc(b1-2)[GlcNAc(b1-3)Gal(b1-4)GlcNAc(b1-3)Gal(b1-4)GlcNAc(b1-3)Gal(b1-4)GlcNAc(b1-3)Gal(b1-4)GlcNAc(b1-6)]Man(a1-6)[GlcNAc(b1-3)Gal(b1-4)GlcNAc(b1-3)Gal(b1-4)GlcNAc(b1-3)Gal(b1-4)GlcNAc(b1-3)Gal(b1-4)GlcNAc(b1-2)Man(a1-3)]Man(b1-4)GlcNAc(b1-4)[Fuc(a1-6)]GlcNAc
# Procedure, shortened: as §1
# [7] = biological target: GlcNAc(b1-3)[GlcNAc(b1-6)]Gal(b1-4)GlcNAc
# Procedure, shortened: as §1
# [8] = biological target: GlcNAc(b1-3)[GlcNAc(b1-6)]GlcNAc(b1-4)GlcNAc
# Procedure, shortened: as §1
# [9] = biological target: GlcNAc(b1-4)Gal(b1-4)GlcNAc
# Procedure, shortened: as §1
# [10] = biological target: GlcNAc(b1-4)GlcNAc(b1-4)GlcNAc(b1-4)GlcNAc(b1-4)GlcNAc(b1-4)GlcNAc
# Procedure, shortened: as §1
# [11] = biological target: Man(a1-3)[Man(a1-6)]Man(b1-4)GlcNAc(b1-4)[Fuc(a1-6)]GlcNAc
# Procedure, shortened: as §1
# [12] = biological target: Neu5Ac(a2-3)Gal(b1-3)GalNAc(b1-3)Gal(a1-4)Gal(b1-4)Glc
# Procedure, shortened: as §1
# [13] = biological target: Neu5Ac(a2-3)Gal(b1-3)GlcNAc(b1-2)Man(a1-3)[Neu5Ac(a2-3)Gal(b1-3)GlcNAc(b1-2)Man(a1-6)]Man(b1-4)GlcNAc(b1-4)GlcNAc
# Procedure, shortened: as §1
# [14] = biological target: Neu5Ac(a2-3)Gal(b1-4)GlcNAc(b1-2)[Neu5Ac(a2-3)Gal(b1-4)GlcNAc(b1-4)]Man(a1-3)[GlcNAc(b1-4)][Neu5Ac(a2-3)Gal(b1-4)GlcNAc(b1-4)Man(a1-6)]Man(b1-4)GlcNAc(b1-4)GlcNAc
# Procedure, shortened: as §1
# [15] = biological target: Neu5Ac(a2-3)Gal(b1-4)GlcNAc(b1-3)Gal(b1-4)GlcNAc(b1-3)Gal(b1-4)GlcNAc
# Procedure, shortened: as §1
# [16] = biological target: Neu5Ac(a2-3)Gal(b1-4)GlcNAc(b1-6)[Gal(b1-3)]GalNAc
# Procedure, shortened: as §1
# [17] = biological target: Neu5Ac(a2-6)Gal(b1-4)GlcNAc(b1-2)Man(a1-6)[Man(a1-3)]Man(b1-4)GlcNAc(b1-4)GlcNAc
# Procedure, shortened: as §1
# [18] = biological target: Neu5Ac(a2-6)Gal(b1-4)GlcNAc(b1-3)Gal(b1-4)[Fuc(a1-3)]GlcNAc(b1-3)Gal(b1-4)[Fuc(a1-3)]GlcNAc
# Procedure, shortened: as §1
# [19] = biological target: Neu5Ac(a2-8)Neu5Ac(a2-3)[Gal(b1-3)GalNAc(b1-4)]Gal(b1-4)Glc
# Procedure, shortened: as §1
# [20] = biological target: Neu5Ac(a2-8)Neu5Ac(a2-3)[GalNAc(b1-4)]Gal(b1-4)Glc
# Procedure, shortened: as §1
# [21] = biological target: Neu5Ac(a2-8)Neu5Ac(a2-8)Neu5Ac
# Procedure, shortened: as §1
binder,measurement,setting,value
Gal 8 (Homo sapiens) (protein) MLSLNNLQNIIYNPVIPYVGTIPDQLDPGTLIVICGHVPSDADRFQVDLQNGSSVKPRADVAFHFNPRFKRAGCIVCNTLINEKWGREEITYDTPFKREKSFEIVIMVLKDKFQVAVNGKHTLLYGHRIGPEKIDTLGIYGKVNIHSIGFSFSSDLQSTQASSLELTEISRENVPKSGTPQLQTVSPSWDLQGHGSETFCSVLWTRVFLEIAFCRPIGLTVASFQSLPFAARLNTPMGPGRTVVVKGEVNANAKSFNVDLLAGKSKDIALHLNPRLNIKAFVRNSFLQESWGEEERNITSFPFSPGMYFEMIIYCDVREFKVAVNGVHSLEYKHRFKELSSIDTLEINGDIHLLEVRSW,glycan array binding signal (z-score),[1],-0.353
same,glycan array binding signal (z-score),[2],-0.354
same,glycan array binding signal (z-score),[3],-0.338
same,glycan array binding signal (z-score),[4],5.71
same,glycan array binding signal (z-score),[5],4.87
same,glycan array binding signal (z-score),[6],6.06
same,glycan array binding signal (z-score),[7],-0.41
same,glycan array binding signal (z-score),[8],-0.727
same,glycan array binding signal (z-score),[9],-0.2
same,glycan array binding signal (z-score),[10],-0.392
same,glycan array binding signal (z-score),[11],-0.357
same,glycan array binding signal (z-score),[12],0.798
same,glycan array binding signal (z-score),[13],-0.328
same,glycan array binding signal (z-score),[14],-0.314
same,glycan array binding signal (z-score),[15],2.12
same,glycan array binding signal (z-score),[16],-0.143
same,glycan array binding signal (z-score),[17],-0.357
same,glycan array binding signal (z-score),[18],-0.378
same,glycan array binding signal (z-score),[19],-0.355
same,glycan array binding signal (z-score),[20],-0.398
same,glycan array binding signal (z-score),[21],-0.396

# Reference: the supplement of paper PMC8728848
